The results in this text go back to PubChem BioAssay.

Molecules are shown by their SMILES. The source made the active and inactive calls. How the calls were made is not given here.

Broadly, the inhibition is the change of the read-out against control, counted positive when it falls.

The target in this assay is Pantothenate synthetase (Mycobacterium tuberculosis (strain ATCC 25618 / H37Rv)) (UniProt P9WIL5). In words: Recombinant Mtb pantothenate synthetase (PanC) inhibitors, coupled enzyme, confirmatory (AID 375).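 Further: 0% = full reaction with vehicle and 100% = no enzyme background.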 As to conditions: coupled enzyme assay; at 10 µM, hits give high values.
Pantothenate synthetase (Mycobacterium tuberculosis (strain ATCC 25618 / H37Rv)), sequence (P9WIL5 whole entry, looked up): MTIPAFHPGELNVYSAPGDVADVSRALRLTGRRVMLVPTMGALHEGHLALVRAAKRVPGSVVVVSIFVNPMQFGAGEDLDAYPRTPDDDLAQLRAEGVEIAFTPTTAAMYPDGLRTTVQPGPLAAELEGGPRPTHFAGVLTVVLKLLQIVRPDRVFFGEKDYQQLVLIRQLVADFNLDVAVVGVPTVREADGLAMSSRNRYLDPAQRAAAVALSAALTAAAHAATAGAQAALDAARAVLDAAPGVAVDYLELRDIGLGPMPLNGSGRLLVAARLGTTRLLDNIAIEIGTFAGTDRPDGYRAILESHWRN
With `CC(=O)c1c(O)cc(C)n(Nc2nc(C)cc(C)n2)c1=O`, the inhibition is 0% (inactive). The same measure for `CCC(C)OC(=O)C1=C(C)NC2=C(C(=O)C(C(=O)OC)C(C)C2)C1c1ccc(N(C)C)cc1` (stereo not given): 0% (inactive).

In the case of `COc1cccc(-c2cc(C(=O)NCc3ccc(Cl)cc3)no2)c1`, the inhibition is 0% (inactive). As for `COc1cccc(CNc2nc3nc(C)c(Cl)c(C)n3n2)c1`, the inhibition was 12% (inactive). The same measure for `C=CCOc1ccc(C2C(C(=O)c3ccco3)=C(O)C(=O)N2Cc2cccnc2)cc1` (stereo not given): 0% (inactive); for `Cc1ccc2nc(-c3ccc(S(=O)(=O)N4CCOCC4)cc3)cn2c1`: 0% (inactive); for `N#Cc1c(SCC(=O)N2CCOCC2)nsc1SCC(=O)N1CCOCC1`: 0% (inactive). Regarding `CC1CCN(CC(O)COC2CCC(C(C)(C)C)CC2)CC1` (stereo not given), the inhibition was 0% (inactive). Take `Cc1ccc(C(=O)Nc2ccc3c(c2)OCO3)o1`: the inhibition is 0% (inactive). The same measure for `CS(=O)(=O)c1ccc2nc(NC(=O)C3C4C=CC(C4)C3C(=O)O)sc2c1` (stereo not given): 1% (inactive). The same measure for `COc1ccc(C(=O)Nc2ccc(S(=O)(=O)NC(C)=O)cc2)cc1`: 0% (inactive); for `COc1ccc(S(=O)(=O)NCC(c2cccnc2)N2CCN(c3ccc(F)cc3)CC2)cc1C` (stereo not given): 0% (inactive); for `CC(C)C1N=C2c3ccccc3N=C(SCC(=O)NCCc3ccc(S(N)(=O)=O)cc3)N2C1=O` (stereo not given): 0% (inactive). The same measure for `CCOC(=O)C1C2C=CC3(CN(c4cccc(Cl)c4)C(=O)C13)O2` (stereo not given): 0% (inactive); for `C/C(N)=C(/C#N)C(=O)CSc1nnc(Nc2c(C)cccc2C)s1`: 9% (inactive).

For `CCN(CC)CCN1C(=O)C(=O)/C(=C(/O)c2c(C)[nH]c(C(=O)OC)c2C)C1c1ccccc1OC` (stereo not given), the inhibition was 0% (inactive).

As for `CCCOc1ccc(OCCSc2ncccn2)cc1`, the inhibition is 0% (inactive). Then `Cn1c(=O)c(=O)n(C)c2cc(S(=O)(=O)N3CCN(c4cccc(C(F)(F)F)c4)CC3)ccc21`, with 9% (inactive); and `O=C(CN1C(=O)c2ccccc2C1=O)NCC1COc2ccccc2O1` (stereo not given), with 0% (inactive); and `Cc1ccc(S(=O)(=O)N2CCN(C(=O)CSc3nnnn3C)C2)cc1`, with 1% (inactive). The same measure for `CS(=O)(=O)NCc1ccc(C(=O)NCc2ccccc2)cc1`: 4% (inactive). In the case of `O=C(CSc1nnc2ccccn12)NCCN1C(=O)CSC1=O`, the inhibition was 0% (inactive).

Consider `Cc1ccc(C)c(N2CCN(C(=O)C3CCN(S(=O)(=O)c4c(C)noc4C)CC3)CC2)c1`, for which the inhibition is 4% (inactive).

`O=C(O)c1cc(=O)c2c(OCC(O)COc3cccc4oc(C(=O)O)cc(=O)c34)cccc2o1`: the inhibition is 1% (inactive).

Turning to `CCC1c2ccc(C)n2CCN1C(=O)Nc1ccccc1OC` (stereo not given), the inhibition was 9% (inactive).

Regarding `CCOc1ccc(NC(=O)CN2C(=O)C3CCCN3C2=O)cc1` (stereo not given), the inhibition is 0% (inactive).

As for `O=C(Nc1ccc2nc(-c3cccs3)[nH]c2c1)c1ccco1`, the inhibition is 0% (inactive). The same measure for `COC(=O)CCc1c(C)c(C#N)c2nc3ccccc3n2c1N1CCCC1`: 0% (inactive); for `CCNc1nc(OC)nc(Oc2ccc(=O)n(-c3ccccc3)n2)n1`: 4% (inactive). Then `CCOc1ccccc1Nc1nnc(SCC(=O)N2CCCC2)s1`, with 0% (inactive); and `COCC(=O)N(C)c1nnc(-c2ccccn2)s1`, with 2% (inactive). The same measure for `COCC(=O)N(Cc1ccc(OC)cc1)Cc1nc2ccccc2c(=O)[nH]1`: 0% (inactive); for `CCCCCCC(=O)c1c(C)[nH]c(C(=O)OCC)c1C`: 1% (inactive). In the case of `CCC(=O)Nc1cc(C)c(NC(=O)C23CC4CC(CC(C4)C2)C3)cn1`, the inhibition is 5% (inactive). Then `Cc1ccc(CNC(=O)COC(=O)c2c(C)noc2C)cc1`, with 0% (inactive). Then `Cc1ccc(C(c2sc3nc(C)nn3c2O)N2CC(C)OC(C)C2)cc1` (stereo not given), with 0% (inactive); and `CCn1c(CNc2ccc(C)cc2)nnc1SCC(=O)NCc1ccccc1`, with 0% (inactive). Take `CC(CN1CCCCC1)OC(=O)c1ccc(Cl)cc1Cl` (stereo not given): the inhibition is 0% (inactive).

As for `CCOC(=O)N1CCN(c2c(N3CCc4ccccc4C3)c(=O)c2=O)CC1`, the inhibition was 0% (inactive).

On to `CCOC(=O)c1ccc(NC(=O)Nc2ccn(C)n2)cc1`, for which the inhibition is 0% (inactive).
